The campaign covered roughly 5,500 compounds. About 2,000 (36%) were called active. Inconclusive results (about 18%) are left out. No stated cut-off is given here; in the data, active means normalized growth mostly below about 0.91 (no sharp cut-off); inconclusive means no clear call, values can overlap the other calls; inactive means mostly above about 0.92. The list shows a part of the results.
Assay: chemical genetic growth profiling, strain panel (AID 1159580);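 further: tested at 20 µM; growth read once vehicle control cultures reached saturation at 30 °C; 1 = growth at the plate median or of vehicle wells; lower values mean less growth of the strain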
Details: growth OD

Measured: normalized growth

COc1cc(OC)c2c3c1C(=O)c1c(OC)cc(C)c4c(OC)cc(c-3c14)C(C)(C)C2=O
inactive: S. cerevisiae deletion strains, locus YAL013W, strain DEP1, hits give low values 1.02 | S. cerevisiae deletion strains, locus YBR021W, strain FUR4, hits give low values 0.993 | S. cerevisiae deletion strains, locus YBR229C, strain ROT2, hits give low values 1.02 | S. cerevisiae deletion strains, locus YCL029C, strain bik1, hits give low values 0.993 | S. cerevisiae deletion strains, locus YDL035C, strain GPR1, hits give low values 0.99 | S. cerevisiae deletion strains, locus YDL074C, strain BRE1, hits give low values 0.991 | S. cerevisiae deletion strains, locus YDL101C, strain DUN1, hits give low values 1.01 | S. cerevisiae deletion strains, locus YDL134C, strain PPH21, hits give low values 1 | S. cerevisiae deletion strains, locus YDL185W, strain tfp1, hits give low values 0.991 | S. cerevisiae deletion strains, locus YDL192W, strain arf1, hits give low values 0.988 | S. cerevisiae deletion strains, locus YDR101C, strain arx1, hits give low values 0.971 | S. cerevisiae deletion strains, locus YDR150W, strain NUM1, hits give low values 1.01 | S. cerevisiae deletion strains, locus YDR162C, strain NBP2, hits give low values 1.03 | S. cerevisiae deletion strains, locus YDR318W, strain mcm21, hits give low values 0.98 | S. cerevisiae deletion strains, locus YDR388W, hits give low values 0.989 | S. cerevisiae deletion strains, locus YDR502C, strain sam2, hits give low values 0.981 | S. cerevisiae deletion strains, locus YEL061C, strain CIN8, hits give low values 1.01 | S. cerevisiae deletion strains, locus YER110C, hits give low values 0.988 | S. cerevisiae deletion strains, locus YER155C, strain BEM2, hits give low values 1.01 | S. cerevisiae deletion strains, locus YER167W, strain BCK2, hits give low values 0.987 | S. cerevisiae deletion strains, locus YGL078C, strain dbp3, hits give low values 1 | S. cerevisiae deletion strains, locus YGL086W, strain mad1, hits give low values 0.968 | S. cerevisiae deletion strains, locus YGL248W, strain PDE1, hits give low values 1.01 | S. cerevisiae deletion strains, locus YGR078C, strain PAC10, hits give low values 1.01 | S. cerevisiae deletion strains, locus YGR135W, strain pre9, hits give low values 0.983 | S. cerevisiae deletion strains, locus YGR229C, strain SMI1, hits give low values 0.997 | S. cerevisiae deletion strains, locus YGR252W, strain gcn5, hits give low values 0.896 | S. cerevisiae deletion strains, locus YHR030C, strain SLT2, hits give low values 1.01 | S. cerevisiae deletion strains, locus YHR079C, strain IRE1 (second series), hits give low values 0.977 | S. cerevisiae deletion strains, locus YHR094C, strain hxt1, hits give low values 0.985 | S. cerevisiae deletion strains, locus YHR129C, strain ARP1, hits give low values 1.01 | S. cerevisiae deletion strains, locus YHR200W, strain rpn10, hits give low values 0.989 | S. cerevisiae deletion strains, locus YIL066C, strain RNR3, hits give low values 0.999 | S. cerevisiae deletion strains, locus YIL073C, strain SPO22, hits give low values 0.924 | S. cerevisiae deletion strains, locus YIL125W, strain kgd1, hits give low values 0.994 | S. cerevisiae deletion strains, locus YIR030C, strain dcg1, hits give low values 0.979 | S. cerevisiae deletion strains, locus YJL095W, strain BCK1, hits give low values 1.01 | S. cerevisiae deletion strains, locus YJL134W, strain LCB3, hits give low values 1 | S. cerevisiae deletion strains, locus YJL168C, strain set2, hits give low values 0.987 | S. cerevisiae deletion strains, locus YJL187C, strain SWE1 (second series), hits give low values 1.01 | S. cerevisiae deletion strains, locus YJR043C, strain POL32, hits give low values 0.993 | S. cerevisiae deletion strains, locus YJR075W, strain HOC1, hits give low values 0.988 | S. cerevisiae deletion strains, locus YKL009W, strain mrt4, hits give low values 0.979 | S. cerevisiae deletion strains, locus YKL068W, hits give low values 0.992 | S. cerevisiae deletion strains, locus YKL085W, strain MDH1 (second series), hits give low values 0.99 | S. cerevisiae deletion strains, locus YKL085W, strain MDH1, hits give low values 0.99 | S. cerevisiae deletion strains, locus YKL190W, strain CNB1, hits give low values 1 | S. cerevisiae deletion strains, locus YKR001C, strain vps1, hits give low values 0.973 | S. cerevisiae deletion strains, locus YLR039C, strain RIC1, hits give low values 1.01 | S. cerevisiae deletion strains, locus YLR058C, strain SHM2, hits give low values 1.01 | S. cerevisiae deletion strains, locus YLR102C, strain apc9, hits give low values 0.981 | S. cerevisiae deletion strains, locus YLR262C, strain YPT6, hits give low values 0.995 | S. cerevisiae deletion strains, locus YLR268W, strain sec22, hits give low values 0.973 | S. cerevisiae deletion strains, locus YLR330W, strain CHS5, hits give low values 1.02 | S. cerevisiae deletion strains, locus YLR342W, strain FKS1 (second series), hits give low values 0.967 | S. cerevisiae deletion strains, locus YLR371W, strain rom2, hits give low values 0.99 | S. cerevisiae deletion strains, locus YLR418C, strain cdc73, hits give low values 0.947 | S. cerevisiae deletion strains, locus YML016C, strain PPZ1, hits give low values 1.01 | S. cerevisiae deletion strains, locus YML032C, strain rad52, hits give low values 0.973 | S. cerevisiae deletion strains, locus YML124C, strain tub3, hits give low values 0.985 | S. cerevisiae deletion strains, locus YMR078C, strain ctf18, hits give low values 0.99 | S. cerevisiae deletion strains, locus YMR223W, strain ubp8, hits give low values 0.969 | S. cerevisiae deletion strains, locus YMR263W, strain SAP30, hits give low values 1.02 | S. cerevisiae deletion strains, locus YMR307W, strain GAS1, hits give low values 0.977 | S. cerevisiae deletion strains, locus YNL067W, strain RPL9B, hits give low values 1.01 | S. cerevisiae deletion strains, locus YNL128W, strain TEP1, hits give low values 1.02 | S. cerevisiae deletion strains, locus YNL153C, strain GIM3, hits give low values 1.02 | S. cerevisiae deletion strains, locus YNL233W, strain BNI4, hits give low values 1.01 | S. cerevisiae deletion strains, locus YNL250W, strain rad50, hits give low values 0.989 | S. cerevisiae deletion strains, locus YNL271C, strain bni1, hits give low values 0.994 | S. cerevisiae deletion strains, locus YNL298W, strain CLA4, hits give low values 0.99 | S. cerevisiae deletion strains, locus YNL307C, strain MCK1, hits give low values 0.95 | S. cerevisiae deletion strains, locus YNL322C, strain KRE1, hits give low values 1.01 | S. cerevisiae deletion strains, locus YNR052C, strain pop2, hits give low values 0.985 | S. cerevisiae deletion strains, locus YOL006C, strain TOP1, hits give low values 0.991 | S. cerevisiae deletion strains, locus YOL012C, strain htz1 1.08 | S. cerevisiae deletion strains, locus YOL147C, strain pex11, hits give low values 0.994 | S. cerevisiae deletion strains, locus YOR061W, strain CKA2, hits give low values 1 | S. cerevisiae deletion strains, locus YOR069W, strain VPS5, hits give low values 1 | S. cerevisiae deletion strains, locus YOR136W, strain idh2, hits give low values 0.987 | S. cerevisiae deletion strains, locus YOR144C, strain elg1, hits give low values 0.991 | S. cerevisiae deletion strains, locus YOR184W, strain ser1, hits give low values 0.952 | S. cerevisiae deletion strains, locus YOR316C, strain cot1, hits give low values 0.981 | S. cerevisiae deletion strains, locus YPL055C, strain LGE1, hits give low values 1.01 | S. cerevisiae deletion strains, locus YPL241C, strain CIN2, hits give low values 1.01 | S. cerevisiae deletion strains, locus YPR119W, strain clb2, hits give low values 0.988 | S. cerevisiae deletion strains, locus YPR141C, strain kar3, hits give low values 0.986 | S. cerevisiae deletion strains, locus YPR163C, strain tif3, hits give low values 0.989 | S. cerevisiae deletion strains, locus YPR167C, strain met16, hits give low values 0.981 | S. cerevisiae deletion strains, strain wtn01, hits give low values 0.95 | S. cerevisiae strains, strain wild type, hits give low values 1
